Where “and” joins values, the source holds several entries; their conditions need not be identical. Equal entries are not always repeated. About 190 (0.17%) of roughly 110,000 compounds were called active. This is one part of a sample in which actives are shown more often than they occur. No stated cut-off is given here; in the data, active means inhibition above about 50%; inactive means the rest. Potency and affinity values are given separately. A structure can be active in one record and inactive in another.
target: Dual specificity protein phosphatase 6 (Rattus norvegicus) (UniProt Q64346); assay: inhibition of rat DUSP6 enzyme activity – biochemical, in vitro, primary screen (AID 425); conditions: recombinant MKP-3 phosphatase activity, fluorescence; at 20 µM; stronger effect = higher value;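 further: plate controls were vehicle for no effect and reference inhibitor for full effect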
Sequence (Q64346 whole entry, looked up): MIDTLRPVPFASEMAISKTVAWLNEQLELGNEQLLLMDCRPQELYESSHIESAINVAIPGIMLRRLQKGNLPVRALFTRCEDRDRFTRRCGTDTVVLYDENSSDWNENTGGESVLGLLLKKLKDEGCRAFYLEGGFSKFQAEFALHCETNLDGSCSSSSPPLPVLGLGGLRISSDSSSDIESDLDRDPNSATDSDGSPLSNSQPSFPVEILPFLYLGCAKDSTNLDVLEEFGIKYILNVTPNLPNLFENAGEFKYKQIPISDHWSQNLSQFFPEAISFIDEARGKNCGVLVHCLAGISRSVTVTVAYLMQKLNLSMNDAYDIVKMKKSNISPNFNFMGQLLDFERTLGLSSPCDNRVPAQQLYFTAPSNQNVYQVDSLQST

| SMILES | inhibition |
| --- | --- |
| Cc1ccc(-c2nc(NC(=O)CSc3nnc(C)s3)ns2)cc1 | 6.1% (inactive) |
| N#Cc1c(N)sc2c1CCN(Cc1ccccc1)C2 | 14.1% (inactive) |
| COC(=O)c1sc(=S)n(-c2cc(F)ccc2F)c1N | 10.2% (inactive) |
| O=C(NCCN1CCOCC1)c1cnn2c(C(F)(F)F)cc(-c3ccc(Br)cc3)nc12 | -0.4% (inactive) |
| CN(C)c1ccc(C=Nc2ccc(N(C)C)cc2)cc1 | -3.9% (inactive) |
| CCOc1ncccc1C(=O)OCC(=O)NCCc1ccc(OC)cc1 | 1.6% (inactive) |
| O=C1N=c2ccccc2=C1c1sc(=O)n(-c2ccc(O)cc2)c1O | 0.6% (inactive) |
| COc1ccc(-n2c(C)cc(C)nc2=O)cc1 | -1.5% (inactive) |
| COc1cc(/C=N/NC(=O)Cc2nnc(N)s2)ccc1OCc1ccc(Cl)cc1Cl | 0.3% (inactive) |
| Cc1c(-c2cccc(Cl)c2)nc2ccccc2c1C(=O)O | 1.1% (inactive) |
| O=C(Nc1cccc(NC(=O)c2cccnc2)c1)c1cccnc1 | 5.6% (inactive) |
| CC1=C(C(=O)Nc2cccc(C)c2)C(c2cc(Br)ccc2O)NC(=O)N1 (stereo not drawn) | -0.3% (inactive) |
| CCOc1cc(-c2noc(CCC(=O)Nc3cccnc3)n2)ccc1OC | -11.2% (inactive) |
| O=C(O)c1ccc(Cl)c(-c2ccc(/C=N\Nc3ccc([N+](=O)[O-])cn3)o2)c1 | 8.7% (inactive) |
| Cc1nnc(NC(=O)CSc2cn(Cc3ccccc3)c3ccccc23)s1 | -5.8% (inactive) |
| O=c1/c(=C/c2ccc(-c3ccccc3[N+](=O)[O-])o2)sc2nc3cc(Br)cnc3n12 | 0.3% (inactive) |
| O=C(O)c1cc(-c2ccc(/C=N/Nc3ccc([N+](=O)[O-])cn3)o2)ccc1Cl | 7.3% (inactive) |
| Cc1cccc(C=Nc2ccccc2O)c1O | -0.6% (inactive) |
| O=C1NC(=O)/C(=C/c2ccccc2[N+](=O)[O-])S1 | 79.4% (active) |
| Cn1c(/C=C/c2cccnc2)nc2ccccc2c1=O | -2.3% (inactive) |
| O=C1C2=C(C(c3ccccc3)=NCCN2)C(c2ccc(O)cc2)N1c1ccccc1 (stereo not drawn) | 0.2% (inactive) |

| SMILES | inhibition |
| --- | --- |
| COc1cccc(-c2cc(C(=O)NC(C)c3ccccc3)c3ccccc3n2)c1 (stereo not drawn) | 2.7% (inactive) |
| C/C(=N\NC(=O)C1(C)CC1(Br)Br)c1ccc(Br)s1 (stereo not drawn) | 0.4% (inactive) |
| COC(=O)c1c2nc3ccccc3sc-2cc(=O)c1N | 122% (active) |
| O=C(c1ccc(S(=O)(=O)NCC2CCCO2)cc1)N1CCc2ccccc21 (stereo not drawn) | 8.3% (inactive) |
| COc1ccc(S(=O)(=O)Nc2ccc(C)c(Cl)c2)cc1OC | 3.1% (inactive) |
| Oc1ccc(Br)cc1C=Nc1ccc(Cl)c2cccnc12 | 14.2% (inactive) |
| C/C(O)=C\C(N)=N/c1nc(C)cc(C)n1 | 2.7% (inactive) |
| Cc1cccc(C)c1NC(=O)c1ccc2c(c1)OCCO2 | 2.1% (inactive) |
| O=C1c2ccccc2-c2onc3ccc(NCc4ccco4)c1c23 | -14.4% (inactive) |
| CN(C)S(=O)(=O)c1cc(C(=O)NCC2CCCO2)c(Cl)cc1Cl (stereo not drawn) | -1.6% (inactive) |
| O=C(NCCN1CCOCC1)c1cccc(S(=O)(=O)N2CCCCCC2)c1 | -10.5% (inactive) |
| CC(C)(C)C1=CC(N)=C(C(C)(C)C)C(=O)C1=O | 86.4% (active) |
| O=C(CCC1CCCC1)Nc1cccc(F)c1 | -0.4% (inactive) |
| O=C1NC(=S)N(c2cccc(Cl)c2)C(=O)/C1=C\c1ccc(N2CCCC2)cc1 | 19.3% (inactive) |
| O=C1/C(=C/c2ccco2)N2CCC1CC2 | -0.8% (inactive) |
| Cc1ccc(S(=O)(=O)/N=C2/C=C(S(=O)(=O)c3ccc(C)cc3)C(=O)c3ccccc32)cc1 | 20.6% (inactive) |
| O=C(O)CCCCCN1C(=O)/C(=C\c2ccc(-c3ccc(Cl)c(Cl)c3)o2)SC1=S | 1.8% (inactive) |
| O=[N+]([O-])c1cccc(S(=O)(=O)/N=C(/Nc2ccccc2)c2ccccc2)c1 | 0.1% (inactive) |
| CCOc1ccc2nc(SC3CC(=O)N(c4ccccc4C)C3=O)sc2c1 (stereo not drawn) | 0.7% (inactive) |
| CN(C)C1=C/C(=N/S(=O)(=O)c2ccccc2)c2ccccc2C1=O | 13.9% (inactive) |
| O=C1/C(=C\c2ccco2)CC2CC1C/C(=C/c1ccco1)C2=O | 55.6% (active) |

| SMILES | inhibition |
| --- | --- |
| CCC(=O)c1ccc(N2CCN(C(=O)c3ccc(F)c(F)c3)CC2)c(F)c1 | 2% (inactive) |
| Cc1cccc(C(C)C)c1NC(=O)c1cccnc1 | -7.7% (inactive) |
| O=C1C=CC(=O)c2c1c(-c1ccccc1)nn2-c1ccccc1 | 63.4% (active) |
| Cc1ccccc1S(=O)(=O)N=C1C=CC(=O)C(Cl)=C1 | 3.1% (inactive) |
| O=C1C=C(C(c2ccccc2)c2ccccc2)C(=O)c2ccccc21 | 6.7% (inactive) |
| CC(=O)NN1C(=O)/C(=C\c2ccc(O)c([N+](=O)[O-])c2)SC1=S | 1.4% (inactive) |
| NC(=O)c1cc(NC(=O)COc2ccc(F)cc2)c(Cl)cc1Cl | -1.1% (inactive) |
| Cc1ccc(C)n1-c1ccc(CC(=O)O)cc1 | 25.5% (inactive) |
| Cc1cc(Nc2ccccc2)n(-c2ccccc2)n1 | -6.8% (inactive) |
| O=c1c2ccccc2nc(-c2ccco2)n1-c1cccc2ccccc12 | 2.8% (inactive) |
| Cc1c(C#N)c2nc3ccccc3n2c(=O)/c1=C/c1sc2ccccc2c1O | 4.2% (inactive) |
| Cc1cc(=O)n2[nH]c(C)c(-c3ccccc3)c2n1 | 72.9% (active) and -3.2% (inactive) |
| CCCCCC1NC(=O)NC1CCCCCC(=O)O (stereo not drawn) | -4.9% (inactive) |
| Cc1ccc(-n2ncc(C(=O)N3CCc4ccccc4C3)c2NC(=O)c2ccco2)cc1C | -7.8% (inactive) |
| O=C1/C(=C\c2cccs2)CC2CC1C/C(=C/c1cccs1)C2=O | 1.2% (inactive) |
| CCCC1=NN2C(=N)/C(=C/c3cc(OC)ccc3OC)C(=O)N=C2S1 | 1.4% (inactive) |
| O=C1NC(=S)N(c2ccc(F)cc2)C(=O)/C1=C/c1ccc(F)cc1 | -0.1% (inactive) |
| CC(C)c1ccc(N2C(=O)NC(=O)/C(=C/c3ccc(I)o3)C2=O)cc1 | 12.4% (inactive) |
| COc1ccc(C2NC(=S)NC(C)=C2C(=O)Nc2ccccc2)c(OC)c1 (stereo not drawn) | 1.7% (inactive) |
| COc1ccccc1-c1nc(C#N)c(N2CCC(Cc3ccccc3)CC2)o1 | 3.6% (inactive) |
| COc1ccc(Cn2c(C)ccc2C)cc1 | 0.3% (inactive) |
